# According to PubChem BioAssay AID2401 (Southern Research Specialized Biocontainment Screening …, 2010):
# Among all 2,200 compounds or so, about 530 (24%) were called active.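 How the source made its calls: active means inhibition above a set limit at one or more concentrations of the dose series; inactive means inhibition under that limit at every dose.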 These entries were drawn from the full list. Entries with a potency or affinity are not part of this list.
# Test: S. Typhimurium nonspecific reporter signal inhibition – Salmonella Typhimurium, GFP fluorescence, counter-screen for PhoP regulon inhibitor project, dose response (AID 2401);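 further: S. typhimurium with Mg-insensitive nmpC-GFP reporter grown at 10 µM Mg2+; drop in reporter fluorescence reflects general culture growth inhibition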
# Details: 4 h; series mostly up to 150 µM; inhibition: at the top concentration
row,SMILES,inhibition
1,COc1cccc(NS(=O)(=O)c2c(C)cc(C)cc2C)c1,-7.85% (inactive)
2,COc1ccc(-c2ccc(C#N)c(SCC(=O)NCCc3ccccc3)n2)cc1OC,0.91% (inactive)
3,Cc1ccc(Nc2nc(Cl)nc(N(C)C#N)n2)cc1,2.65% (inactive)
4,c1csc(C2Nc3cccc4cccc(c34)N2)c1,0.19% (inactive)
5,Clc1ccc(OCCn2ccnc2)c2ccccc12,-0.92% (inactive)
6,CCOCC(=O)Nc1ccc(F)c(F)c1,4.86% (inactive)
7,Cc1ncoc1C(=O)Nc1cccc(Cl)c1,15.7% (inactive)
8,COCCNC(=S)N(Cc1cccnc1)Cc1ccc(OC)c(OC)c1,-20.2% (inactive)
9,O=C1NC(=O)C(=C2CCCCCC2)S1,36.9% (inactive)
10,Nc1cc(N2CCCCC2)c(Cl)cc1[N+](=O)[O-],-15.6% (inactive)
11,Cc1ccc(N2C(=O)CC(Nc3ccccc3)C2=O)cc1 (stereo not given),11.4% (inactive)
12,COc1ccc(-c2nnc(SCCC(=O)O)n2-c2ccccc2)cc1,-26.7% (inactive)
13,Nc1nc(-c2ccc3c(c2)OCCO3)cs1,-21% (inactive)
14,Cc1ccc(C)c(NC(=S)NCCSc2ccc(Cl)cc2)c1,-14.8% (inactive)
15,CCc1cc2c(NCCC(=O)O)nc(C)nc2s1,-11.1% (inactive)
16,CC(=O)Nc1ccc(-c2nnc(SCc3c(C)cc(C)cc3C)n2C)cc1,-11.1% (inactive)
17,c1ccc(CSc2snnc2-c2ccccc2)cc1,-31.4% (inactive)
18,CCn1c(SCC(=O)Nc2ccc3c(c2)oc2ccccc23)nnc1-c1ccc(N)cc1,2.44% (inactive)
19,NNC(=O)CNC(c1ccccc1)c1cc(Br)ccc1NC(=O)c1ccc(Br)cc1 (stereo not given),13.7% (inactive)
20,Cc1cccc(N2CCN(CC(=O)Nc3nccs3)CC2)c1C,-13.5% (inactive)
21,FC(F)(F)c1cccc(NC(=S)NCCN2CCOCC2)c1,-6.17% (inactive)
22,Cc1cc(C)cc(-n2c(C)cc(C=C(C#N)C#N)c2C)c1,-13.9% (inactive)
23,CCOC(=O)C1=C(C)Nc2nc3ccccc3n2C1c1cccs1 (stereo not given),-23.9% (inactive)

row,SMILES,inhibition
1,Cc1ccc(C(=O)Oc2cccc(NC(=O)c3cccs3)c2)cc1S(=O)(=O)N1CCOCC1,1.74% (inactive)
2,COc1c(Cl)cnn(-c2ccc(C)cc2)c1=O,-8.06% (inactive)
3,CCc1c(C)c2cc(Cl)c(O)c(CN3CCCCC3)c2oc1=O,-17.8% (inactive)
4,CCc1ccc(NC(=O)c2noc3c2CCc2ccccc2-3)cc1,-4.07% (inactive)
5,C=CCOc1ccc(/C=N/NC(=O)CN(c2cc(Cl)ccc2OC)S(=O)(=O)c2ccc(C)c([N+](=O)[O-])c2)cc1,4.39% (inactive)
6,O=C(NCCc1cn2ccccc2n1)c1ccccc1F,0.92% (inactive)
7,Cc1nc(SCC(=O)NC(C)c2ccccc2)c2oc3ccccc3c2n1 (stereo not given),-19.4% (inactive)
8,COc1ccc(C(=O)N2CCc3cc(OC)c(OC)cc3C2)cc1OC,-1.95% (inactive)
9,Cc1ccc(S(=O)(=O)NNC(=O)c2ccc(O)cc2)cc1,-8.07% (inactive)
10,CCOC(=O)c1sc(NC(=O)Nc2ccc(Cl)cc2)cc1C,-2.19% (inactive)
11,CCc1ccc2[nH]c(=O)c(CN(Cc3ccccc3)C(=O)Nc3ccccc3OC)cc2c1,-16.5% (inactive)
12,COc1ccccc1NC(=S)NC(=O)C(C)(C)C,-16.6% (inactive)
13,COc1ccccc1N1CCN(C(=O)c2cccc3c(=O)c(C)c(-c4ccccc4)oc23)CC1,-10.7% (inactive)
14,CCN1C(=O)N/C(=C/c2ccc(Sc3ccc(C)cc3)o2)C1=O,16.1% (inactive)
15,CC(=O)c1cccc(NC(=O)Nc2cc3sccc3n2C)c1,15.5% (inactive)
16,COc1cc(C2SCC(=O)N2c2nnc(C34CC5CC(CC(C5)C3)C4)s2)cc(OC)c1OC (stereo not given),-11.2% (inactive)
17,Brc1ccc(OCCn2ccnc2)cc1,22.6% (inactive)
18,CCCCNC(=O)OC1CCS(=O)(=O)C1 (stereo not given),-14.7% (inactive)
19,O=c1c(Cl)c(Cl)cnn1Cc1ccccc1Cl,-23.5% (inactive)
20,Cc1ccc(S(=O)(=O)N(CC(=O)N=Nc2c(O)[nH]c3ccccc23)c2ccc(C)c(C)c2)cc1,1.85% (inactive)
21,Cc1ccccc1C(=O)N(C)Cc1ccccc1,-13.5% (inactive)
22,CCc1nc2cc(Cl)c(Cl)cc2[nH]1,25.5% (inactive)
23,O=C(O)c1cc(NCc2ccc3c(c2)OCO3)ccc1N1CCOCC1,-11.9% (inactive)

row,SMILES,inhibition
1,CCn1cc(C(=O)O)c(=O)c2cc(Br)ccc21,26.6% (inactive)
2,Cc1ccc(S(=O)(=O)c2cn(Cc3ccc(F)cc3)c3cc4c(cc3c2=O)OCO4)cc1,11.5% (inactive)
3,O=C(Cn1nc(Cc2cccnc2)c2ccccc2c1=O)NCc1ccc2c(c1)OCO2,-18.9% (inactive)
4,COc1ccc(OC)c(-c2cc(C(=O)Nc3c(C)nn(Cc4ccccc4)c3C)no2)c1,9.76% (inactive)
5,CCS(=O)(=O)Nc1cc(C(=O)OC)ccc1C(=O)OC,-28.1% (inactive)
6,Cn1nnnc1SCC(=O)NC1CCCCC1,-26.8% (inactive)
7,COC(=O)c1ccc(NC(=S)Nc2ccc3ccccc3c2)cc1,0.98% (inactive)
8,Cc1nn2c(=O)cc(CSc3nc4ccccc4[nH]3)nc2s1,-16.9% (inactive)
9,CCn1ncc(/C=C/C(=O)NCc2cn(C)nc2C)c1C,-28% (inactive)
10,COc1ccc(S(=O)(=O)N2CCN(Cc3ccccc3)CC2)cc1,-13.4% (inactive)
11,CCN(CC)S(=O)(=O)c1ccc2[nH]cc(C(=O)NCCc3ccccc3)c(=O)c2c1,-2.33% (inactive)
12,Cc1ccc(C)c(NC(=O)C(Sc2nnc(-c3cccs3)o2)c2ccccc2)c1 (stereo not given),13.8% (inactive)
13,CN(c1ccccc1)S(=O)(=O)c1ccc(C(=O)Nc2nnc(-c3ccc(F)cc3)o2)cc1,3.22% (inactive)
14,Oc1ccc(Br)cc1-c1nc2cnccn2c1NC1CCCCC1,-17.6% (inactive)
15,O=C(Nc1ccccn1)NC1CCCCC1,-23.9% (inactive)
16,COc1ccc(N2C(=O)C3CCCN3C2c2cccc(C)c2)cc1Cl (stereo not given),-11.8% (inactive)
17,O=C(/C=C/c1ccco1)N/C(=C\c1ccccc1)C(=O)NCCc1nc2ccccc2[nH]1,7.59% (inactive)
18,CC(C(=O)NC1CCCc2ccccc21)N1CCN(Cc2ccc3c(c2)OCO3)CC1 (stereo not given),16.4% (inactive)
19,Cc1ccccc1Nc1nnc(SCC(=O)NC2CCCc3ccccc32)s1 (stereo not given),7.38% (inactive)
20,Cc1ccc(CNc2oc(-c3cccs3)nc2C#N)cc1,-1.55% (inactive)
21,CN(CC(=O)N1CCN(c2ccccn2)CC1)S(=O)(=O)c1ccc2ccccc2c1,-0.24% (inactive)
22,COc1ccc(C2C(C#N)=C(N)OC3=C2C(=O)CCC3)cc1Cn1cc([N+](=O)[O-])cn1 (stereo not given),12.2% (inactive)
23,COc1ccc(Nc2nnc(SCc3cn4c(C)cccc4n3)s2)cc1,15.9% (inactive)

row,SMILES,inhibition
1,Cc1cc(N/N=C/c2cccc(Cl)c2)nc(NCc2ccccc2)n1,-33% (inactive)
2,Clc1ccc(Nc2ccc(NCc3ccccc3)nn2)cc1,33.6% (inactive)
3,Cc1ccc(NC(=O)CSc2nnc(C3CCCCC3)n2N)cc1F,-18.6% (inactive)
4,CCOc1ccc2nc(COC(=O)c3ccco3)c(C(C)=O)[n+]([O-])c2c1,-18.2% (inactive)
5,O=C(Nc1ccc(Br)cc1)c1ccc(F)c(S(=O)(=O)NCc2cccs2)c1,-27.7% (inactive)
6,NCCCCCc1nnc(SCc2ccc(Cl)c(Cl)c2)o1,1.67% (inactive)
7,O=C(Cn1cc[n+](CC(=O)c2ccccc2)c1)c1ccccc1,-18.9% (inactive)
8,CC(C)(C)c1n[nH]c(=S)n(/N=C/c2cccs2)c1=O,-21.7% (inactive)
9,N#CC1=C(N)SC(N)=C(C#N)C1c1ccc([N+](=O)[O-])cc1,-16.9% (inactive)
10,Cc1cc(Oc2ccc(-c3nnc(-c4ccccc4)o3)cc2[N+](=O)[O-])ccc1Cl,-20.9% (inactive)
11,Cc1ccccc1OCCSCc1nc2ccccc2[nH]1,17.8% (inactive)
12,O=C(CCN1C(=O)c2ccccc2S1(=O)=O)Nc1ccc2c(c1)OCCO2,-18.3% (inactive)
13,COc1ccc(OC)c(S(=O)(=O)N2c3cc(F)ccc3CCC2C)c1 (stereo not given),-21.7% (inactive)
14,CC1(C)CC(=O)c2c(nc3ccccc3c2N)C1,9.98% (inactive)
15,O=C(NNc1c2ccccc2nc2ccccc12)c1cccc(O)c1,17.4% (inactive)
16,Nc1nnc(SCc2ccc(F)cc2Cl)s1,-55% (inactive)
17,CNC(=O)CN(c1ccc(F)cc1)S(=O)(=O)c1cc(C)ccc1OC,-28.5% (inactive)
18,CN1CCCC(OC(=O)CCCC(=O)OC2CCCN(C)C2)C1 (stereo not given),-24.7% (inactive)
19,Cc1ccc2[nH]c3c(=O)n(CCc4cnc[nH]4)cnc3c2c1,-30.1% (inactive)
20,Cc1ccc(C(=O)COC(=O)CNS(=O)(=O)c2ccccc2)cc1[N+](=O)[O-],-25.7% (inactive)
21,CC(C)n1cc(C(=O)N2CCCC(N3CCN(c4ccc(F)cc4)CC3)C2)cn1 (stereo not given),-29.9% (inactive)
22,CCn1cc(C(C)(C)C)c(C#N)c1NC(C)=O,-3.54% (inactive)
23,O=C(NC1CCCCC1)n1c(=O)oc2ccc(Cl)cc21,31.2% (inactive)

row,SMILES,inhibition
1,O=C(CCN1C(=O)C2C3C=CC(C3)C2C1=O)N1CCN(c2cccc(Cl)c2)CC1 (stereo not given),-20.2% (inactive)
2,Cc1cccc(OCC(=O)N(Cc2cccs2)C2CCS(=O)(=O)C2)c1C (stereo not given),-19.3% (inactive)
3,CC(C)Oc1cccc(C(=O)NC(=S)Nc2ccccc2)c1,-26% (inactive)
4,CC(C)OC(=O)c1ccc(NC(=O)c2ccccc2)cc1,-13.3% (inactive)
5,COc1ccc(Oc2coc3cc(OC(=O)c4cccs4)ccc3c2=O)cc1,-16.5% (inactive)
6,COC(=O)c1ccc(NC(=O)c2ccc(N(C)S(C)(=O)=O)cc2)cc1,-11.4% (inactive)
7,O=C(CCCCCNc1nc(=S)[nH]c2ccccc12)NCCc1c[nH]c2ccccc12,-31.1% (inactive)
8,O=C(NNC(=O)c1ccccc1-n1cccc1)c1ccc(Cl)c(Cl)c1,-29.7% (inactive)
9,Cc1ccccc1NC(=S)N(CCCN1CCOCC1)Cc1ccccn1,-8.55% (inactive)
10,CCN1CCN(C(=O)c2ccc(COc3ccc(Cl)cc3)o2)CC1,-14.7% (inactive)
11,CCOc1ccc(CCNC(=O)c2cc3sc(Cl)cc3n2C)cc1OCC,-12.1% (inactive)
12,CCOc1ccc(/C=N/O)cc1,-9.74% (inactive)
13,COc1ccc(C)cc1C(=O)CCC(=O)Nc1ccccc1N1CCOCC1,-8.09% (inactive)
14,C#CCOc1ccc(/C=N/O)cc1Cl,-5% (inactive)
15,COc1ccc(C(C(=O)NC2CCCC2)N(C(=O)c2ccoc2C)c2cc(C)cc(C)c2)cc1 (stereo not given),-8.71% (inactive)
16,COc1ccc(NS(=O)(=O)c2cc(C)ccc2NC(=O)c2cc(C)oc2C)cc1,-4.38% (inactive)
17,Cc1cc2oc(=O)cc(CSc3nc(N)cc(N)n3)c2cc1C,-31.2% (inactive)
18,O=C(CSc1nncs1)Nc1ccc2c(c1)OCCO2,-24.4% (inactive)
19,CCOc1ccc(OCc2ccc(C(=O)N3CCc4ccccc4C3)o2)cc1,-19% (inactive)
20,Cc1cc(C(=O)NCc2cccs2)cs1,-11.6% (inactive)
21,COc1ccc2[nH]c(S(=O)Cc3ncc(C)c(OC)c3C)nc2c1 (stereo not given),-33.3% (inactive)
22,Cc1ccc(C(C)C)c(OCC(=O)Nn2c(=O)[nH]c3ccccc3c2=O)c1,-26.8% (inactive)
23,O=C(NC1CC1)C1=NOC(CNc2ncc(C(F)(F)F)cc2Cl)C1 (stereo not given),-15% (inactive)
